Shiga toxin inh: blocks Shiga toxin action in Vero cells; Vero cells, Shiga toxin protein synthesis inhibition reporter; inhibition, % at 38.7 µM; 290,000 tested, 9.2% active; AID 2315; in the data active = inhibition mostly above about 28%, no sharp cut-off; inactive = mostly below about 43%
Cycloheximide cs: counter-screen hit for Shiga toxin inhibitors, cycloheximide; 300,000 tested, 12% active; max response, %; cell reporter, cycloheximide protein synthesis inhibition counterscreen; in the data active = max response mostly above about 13%, no sharp cut-off; inactive = mostly below about 14%; also: read at 38.3 µM for the half of the compounds with a filed dose
FMDV antiviral: antivirals against foot and mouth disease virus | FMDV antiviral cell-based qHTS | Potency, µM (highest dose often 57.9 µM), most hits filed as inhibitors | 410,000 tested, 1.2% active | AID 1159524; calls by dose curve; tested in HEK293T cells; also: read-out not given here; nearly all actives have a fitted effect of over 45% in size
Sm TGR block: inhibitors of Schistosoma mansoni thioredoxin glutathione reductase; purified TGR, DTNB reduction, TNB absorbance 405 nm; Q962Y6; AID 485364; 360,000 tested, 3% active; Potency, µM (highest dose often 114 µM), actives largely listed as inhibitors; active = well fitted inhibition curve with a large enough effect; inconclusive = small, poorly fitted or top-dose-only effect; inactive = no such curve, though single readings can be large or run the other way; also: nearly all actives have a fitted effect of over 60% in size
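TGR 20 nM + NADPH 100 uM (dispensed conc.), cpd preinc 15 min RT; start with NADPH (500 uM addition) then DTNB (15 mM addition). Kinetic TNB absorbance, 405 nm filter. Four-parameter Hill fit across titration.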
Each line names hits and unclear results; the compound was inactive in the other large screens. Hits are enriched below; roughly 12% of the tested compounds scored in any of these assays.

O=C(NCC1CCCO1)c1cc(-c2ccco2)nc2ccccc12 (centres undefined)	Sm TGR block 35µM
COCCCn1cnc2oc3nc4ccccc4nc3c2c1=O	Shiga toxin inh 98, Cycloheximide cs 37
CC1=CC(=O)C(C(C)C)=CC1=NC(=O)c1ccc(C)cc1	Sm TGR block 3.16µM
Fc1ccc2c(c1)[C@H]1OCC[C@H]1[C@@H](c1ccco1)N2	none
O=C(C=Cc1ccc(Cl)s1)c1ccc(Cl)s1	none (no result: Shiga toxin inh, Cycloheximide cs, Sm TGR block)
Cc1ccc2nc(NC(=O)CSc3nccn3Cc3ccc(F)cc3)sc2c1	FMDV antiviral inconclusive (no result: Shiga toxin inh, Cycloheximide cs)
COc1cccc(NC(=O)c2oc3ccccc3c2NC(=O)Cc2cccc(C)c2)c1	none (no result: Shiga toxin inh, Cycloheximide cs)
COc1cccc(NC(=O)COC(=O)c2c3c(nc4ccccc24)CCC(C)C3)c1 (centres undefined)	FMDV antiviral 32µM
O=C(O)C1CSCN1S(=O)(=O)c1cccc2nsnc12 (centres undefined)	FMDV antiviral inconclusive, Sm TGR block 44.7µM
COc1ccc(OCC(=O)N2CCN(c3nnc(-c4ccc(C)cc4)c4ccccc34)CC2)cc1	FMDV antiviral 28µM
CCOc1ccc(C(=O)Nc2cccc(NC(=O)c3cccs3)c2)cc1[N+](=O)[O-]	none
CCN1CCN(C(=O)c2cc(COc3ccc(C(C)=O)cc3OC)on2)CC1	Shiga toxin inh 75, Cycloheximide cs 43
O=C(Nc1nc2ccc(Cl)cc2s1)c1ccco1	Shiga toxin inh 62, Cycloheximide cs 41
O=C(c1cccc(F)c1F)N1CCOc2ccc(CN3CCN(Cc4ccccn4)CC3)cc2C1	none (no result: Shiga toxin inh, Cycloheximide cs, Sm TGR block)
COc1ccc(NC(=O)/C=C/c2cccc(Br)c2)cn1	Shiga toxin inh 55, Cycloheximide cs 27
CCc1ccc(/C=C/C(=O)c2ccc(N3CCOCC3)cc2)cc1	Shiga toxin inh active, Cycloheximide cs 15
O=C(NCc1ccccn1)c1cc2n(n1)C(C(F)(F)F)CC(c1ccco1)N2 (centres undefined)	Sm TGR block 40µM
COc1ccc(CCNC(=O)CCS(=O)(=O)c2cc(Br)cc3c2N(C(C)=O)CC3)cc1OC	none (no result: Shiga toxin inh, Cycloheximide cs)
O=c1[nH]c(-c2cccnc2)nc2ccccc12	none
CC(C(=O)O)n1nnc2ccccc21 (centres undefined)	none
Cc1ccc(NC(=O)Cn2c(=O)c3cc(Cl)ccc3n3nncc23)cc1	none (no result: Shiga toxin inh, Cycloheximide cs)
Cc1ccccc1C(=O)Oc1cc(-c2ccc3c(c2)OCO3)cc(=O)c2c(C)oc(C)c12	Sm TGR block inconclusive (no result: Shiga toxin inh, Cycloheximide cs)
COCCCn1cnc2c(c1=O)c1nc3ccccc3nc1n2-c1ccccc1	none
COc1cccc(Nc2nc(-c3ccc(O)cc3)cs2)c1	Cycloheximide cs 35
Nc1c(C(=O)c2cccs2)oc2ccccc12	Shiga toxin inh 99, Cycloheximide cs 26
CCCN1C(=O)C2(c3ccccc31)c1c(oc3ccc(C)cc3c1=O)C(=O)N2CCOC (centres undefined)	none (no result: Shiga toxin inh, Cycloheximide cs)
O=C(CCCc1ccccc1)NC1CC(=O)N(c2ccc(F)cc2)C1 (centres undefined)	none (no result: Shiga toxin inh, Cycloheximide cs)
CCSC1=C(C#N)C(c2ccc(C)o2)CC(=O)N1 (centres undefined)	none
Cc1cc(C)nc(SCC(=O)c2ccc(F)c(C)c2)n1	Cycloheximide cs 11
O=C(COC(=O)c1cccs1)Nc1ccc(Cl)cn1	none (no result: Shiga toxin inh, Cycloheximide cs, Sm TGR block)
O=Cc1ccc2noc(-c3ccc(Cl)cc3)c2c1	Sm TGR block 50.1µM
COc1ccc(S(=O)(=O)n2nc(C)c(S(=O)(=O)N3CCC(C)CC3)c2C)cc1OC	none (no result: Shiga toxin inh, Cycloheximide cs)
COCCn1c(C)cc(/C=C2\NC(=S)N(C)C2=O)c1C	Shiga toxin inh 47, Cycloheximide cs 17
CCOC(=O)N1CCN(C(=O)c2cc(-c3ccc(OCC)cc3)nc3ccccc23)CC1	Shiga toxin inh 66, Cycloheximide cs 37
CC(=C/c1ccco1)/C=N/NC(=O)c1ccncc1	Sm TGR block 45µM
COc1cccc(NC(=O)N2CCN(S(C)(=O)=O)CC2)c1	none (no result: Sm TGR block)
O=C(C1=C[C@H](C2CC2)C[C@H](OCCCCO)O1)N1CCN(Cc2ccccc2)CC1	Sm TGR block 25µM
CN(C)S(=O)(=O)c1cccc(C(=O)N2CCc3ccccc32)c1	none
O=C(O)C1C2C=CC(O2)C1C(=O)NCCCn1ccnc1 (centres undefined)	Sm TGR block 50µM (no result: FMDV antiviral)
Cc1cc(NC(=O)NC(=O)c2cccc(OC(F)(F)C(F)F)c2)n[nH]1	Shiga toxin inh 69, Cycloheximide cs 27
CCOC(=O)CS(=O)(=O)c1nc(-c2ccc(F)cc2)cc(C(F)(F)F)n1	FMDV antiviral inconclusive, Sm TGR block 2.82µM
CCOc1ccccc1N1CCN(C(=O)c2ccccc2SCC(=O)N2CCCC2)CC1	Shiga toxin inh 27.5, Cycloheximide cs 15.2
COc1ccc(Cl)cc1NC(=O)C(C)N1Cc2ccccc2C1=O (centres undefined)	none (no result: Shiga toxin inh, Cycloheximide cs)
O=C(Cc1ccc(Cl)cc1Cl)NC1CCCCCC1	none
CC(C)(C)NC(=O)c1ccc2nc(CCc3ccccc3)oc2c1	none (no result: Shiga toxin inh, Cycloheximide cs)
Cc1cccc(N2CCN(C(=O)Cn3c(C)c4cnn(-c5ccccc5)c(=O)c4c3C)CC2)c1C	FMDV antiviral 28µM (no result: Shiga toxin inh, Cycloheximide cs)
S=C(Nc1ccccc1)c1ccccn1	Shiga toxin inh 79.6, Cycloheximide cs 46.9
N#Cc1ccccc1CSc1nnc(-c2ccccc2)o1	none (no result: Shiga toxin inh, Cycloheximide cs)
CCOc1ccc(-c2cc(C(=O)N3CCCC3)c3ccccc3n2)cc1	none
Cc1ccc(OCc2ccc(C(=O)O)o2)cc1C	Shiga toxin inh 69, Cycloheximide cs 71, FMDV antiviral inconclusive
COc1ccc(NC(=O)c2cc(-c3ccccc3)on2)cc1	Cycloheximide cs 19 (no result: Shiga toxin inh)
CCOC(=O)c1cccc(NC(=O)NC(C)c2c(-n3cccc3)sc3c2CCN(C)C3)c1 (centres undefined)	none (no result: Shiga toxin inh, Cycloheximide cs)
O=C(c1ccc(F)cc1)C(Cc1ccccc1)N1CCCCC1 (centres undefined)	Shiga toxin inh 69, Cycloheximide cs 35
CNCC[C@H](Oc1ccccc1OC)c1ccccc1	none (no result: Shiga toxin inh, Cycloheximide cs, Sm TGR block)
Cn1nnnc1SCC(=O)N1CCc2ccccc21	none
Cc1c(C(=O)OCC(=O)Nc2ccc(N3CCOCC3)cc2)oc2ccccc12	none (no result: Shiga toxin inh, Cycloheximide cs)
COC(C/C=C/C(=O)[C@H](C)OCc1ccccc1)OC	FMDV antiviral 35µM (no result: Shiga toxin inh, Cycloheximide cs, Sm TGR block)
Nc1n[nH]c(N)c1N=Nc1cccc(C(F)(F)F)c1	none
Cc1ccc(C)c(C(=O)N2CCC(C3(c4ccccn4)NC(=O)N(CC4CCCO4)C3=O)CC2)c1 (centres undefined)	none (no result: Shiga toxin inh, Cycloheximide cs, Sm TGR block)
Cc1c(/C=C/C(=O)c2ccc(O)cc2)cnn1C	Shiga toxin inh 49, Cycloheximide cs 19
COc1ccccc1C(=O)O/N=C(\N)c1ccc(Cl)cc1	Shiga toxin inh 90, Cycloheximide cs 52
O=C(O)c1ccccc1NCN1C(=O)C2CC=C(Cl)CC2C1=O (centres undefined)	none
NC(=O)c1c(NC(=O)c2ccccc2)sc2c1CCC2	Shiga toxin inh 78, Cycloheximide cs 64
O=C(NC(=S)Nc1cc(Cl)ccc1O)c1cccc(Br)c1	Shiga toxin inh 90, Cycloheximide cs 42
Cc1csc(NC(=O)c2cc3c(s2)CCC3)n1	Shiga toxin inh 86, Cycloheximide cs 64

Screens as filed in PubChem.
